According to ChEMBL document CHEMBL3988442, “University of Dundee, Small-Polar-MMV Screening Library” (2021):
Screen size: about 48,000 compounds; about 13,000 (27%) showed an effect of 50% or more. This is one part of the list.

The compounds below were run on Wolbachia pipientis (assay: Anti-Wolbachia Cell-Based Screen). Conditions: 5 µM.
Type: functional
Set-up: scale not given: in the data most compounds retested in dose-response had high values
`CC(NC(=O)Cc1cccs1)c1nnc2n1CCCCC2` (stereo not drawn) was tested, and the “Percent Effect” value was -4.411%.
In the case of `O=C(CN1CCCCC1)Nc1ncc(Br)cc1Br`, the “Percent Effect” value is reported as 116.4%.
`CCOc1ccc(CNC(=O)N2CCCC(CO)C2)cc1F` (stereo not drawn) was tested, and the “Percent Effect” value was 1.945%.
`CC(=O)Nc1nc(C(=O)N2CCCC2Cn2cccn2)cs1` (stereo not drawn) was tested, and the “Percent Effect” value was 136.5%.
In the case of `Cc1ccc(CNC(=O)CN2CCCC(Cn3cncn3)C2)s1` (stereo not drawn), the “Percent Effect” value is reported as 2.763%.
With `CCCN1CC2(CCN(c3cc(C4CC4)ncn3)CC2)CC1C(=O)O` (stereo not drawn) the “Percent Effect” value was -4.033%.
`CC(C)CN(Cc1ccc(O)c(C(=O)O)c1)Cc1cnn(C)c1` was tested, and the “Percent Effect” value was -4.31%.
For `O=c1cc(-c2ccccc2)nc2n1CCCCC2`, the “Percent Effect” value was 110.3%.
For `Cc1cc(N2CCCC(O)(CN(C)C(=O)CCN)C2)c2cnccc2n1` (stereo not drawn), the “Percent Effect” value was 91.76%.
`CCN(Cc1nc2c(cnn2C)c(=O)[nH]1)c1cccc(C)c1C` was tested, and the “Percent Effect” value was -14.78%.
For `Cc1cnn(CC2CCCN2Cc2ncc(-c3ccccc3)o2)c1` (stereo not drawn), the “Percent Effect” value was -2.575%.
For `CCOCC(=O)N1C[C@H]2CCC[C@@]2(COC)C1`, the “Percent Effect” value was 105.6%.
`c1nnc(Nc2cncc(C3CCCN3CC3CC3)n2)s1` (stereo not drawn) was tested, and the “Percent Effect” value was 143.4%.
In the case of `COc1ncccc1C(=O)NCC(C)Oc1cccnc1` (stereo not drawn), the “Percent Effect” value is reported as -11.32%.
In the case of `CCC[C@H]1CN(CCS(C)(=O)=O)C[C@@H]1NC(=O)Cn1cc(C)cn1`, the “Percent Effect” value is reported as -15.47%.
For `Cc1nc(CN(C)C2CCN(CCn3cc(C#N)cn3)C2)no1` (stereo not drawn), the “Percent Effect” value was 105.6%.
In the case of `Cn1ccnc1CN1CCN(Cc2ccccc2)[C@@H]2CS(=O)(=O)C[C@@H]21`, the “Percent Effect” value is reported as 89.31%.
In the case of `COCC1COCCC12CCN(S(=O)(=O)c1cccnc1)CC2.O=C(O)C(F)(F)F` (stereo not drawn), the “Percent Effect” value is reported as 117.9%.
`CCCc1nc(C)c(CN2CC3(CCOC3)CCC2=O)s1` (stereo not drawn) was tested, and the “Percent Effect” value was -4.631%.
With `O=C(CCCOc1ccc(F)cc1F)N1CCCC(n2cccn2)C1` (stereo not drawn) the “Percent Effect” value was 132.9%.
`Cc1cccc(-c2noc([C@@H]3Cc4nc[nH]c4CN3)n2)c1` was tested, and the “Percent Effect” value was -0.5604%.
For `CN1CCO[C@@H]2CN(C(=O)COc3cccc(Cl)c3)C[C@@H]2C1.O=C(O)C(F)(F)F`, the “Percent Effect” value was -8.699%.
`Cc1nc([C@H]2C[C@H]3CN(C(=O)c4cc(C)c(C)s4)CC[C@@H]3O2)no1` was tested, and the “Percent Effect” value was 1.908%.
`CC(NC(=O)COc1ccccc1C(=O)O)c1ccc(F)cc1` (stereo not drawn) was tested, and the “Percent Effect” value was -21.32%.
For `CCOCc1cnc2n1CCN(C(=O)c1cccc3c1OCCO3)C2C` (stereo not drawn), the “Percent Effect” value was 83.71%.
In the case of `CN(Cc1noc(C2CC2)n1)C1CCN(Cc2ccncc2)C1` (stereo not drawn), the “Percent Effect” value is reported as -0.4709%.
In the case of `CCn1cc(CN2CCCC(COc3ccccc3F)C2)cn1` (stereo not drawn), the “Percent Effect” value is reported as 9.663%.
In the case of `CCCS(=O)(=O)N1CCC2(CC1)CC(N1CCCC1)c1ccccc12.O=C(O)C(F)(F)F` (stereo not drawn), the “Percent Effect” value is reported as 11.6%.
For `CC(C)SCCn1ccc2[nH]c(=O)c(C#N)cc2c1=O`, the “Percent Effect” value was -14.16%.
For `CC(NC(=O)NCCOc1ccc(Cl)cc1)c1nncn1C` (stereo not drawn), the “Percent Effect” value was 7.354%.
`Cn1cc(NC(=O)c2cc[nH]n2)cc(Cl)c1=O` was tested, and the “Percent Effect” value was -6.664%.
In the case of `Cc1cncc(NCC(O)c2ccco2)n1` (stereo not drawn), the “Percent Effect” value is reported as 11.88%.
With `O=C(c1cc(C2CCCCN2C(=O)C2CCC2)n[nH]1)N1CCOCC1` (stereo not drawn) the “Percent Effect” value was 97.85%.
In the case of `CCC(O)CN1CCN(C(=O)c2ccc(Cn3cccc3)cc2)CC1` (stereo not drawn), the “Percent Effect” value is reported as 90.26%.
`O=C1CCCc2nccc(-c3ccccc3)c21` was tested, and the “Percent Effect” value was -3.137%.
`CC1=C(C(=O)NCCc2n[nH]c3c2CCCC3)C(C)NC(=O)N1` (stereo not drawn) was tested, and the “Percent Effect” value was 140.8%.
`Cc1cccnc1CN(C)C(C(=O)O)c1ccc(-n2cccn2)cc1` (stereo not drawn) was tested, and the “Percent Effect” value was -2.38%.
In the case of `COCCc1noc(-c2ccc(-c3ccc(N)nc3)nc2)n1`, the “Percent Effect” value is reported as 3.848%.
In the case of `CCCn1ccnc1CNC(=O)C1COc2cc(OC)ccc2C1` (stereo not drawn), the “Percent Effect” value is reported as -6.706%.
`CC(C)CNC(=O)c1cn(C(C)C)cc2c(=O)[nH]nc1-2` was tested, and the “Percent Effect” value was 135.5%.
In the case of `Cc1ccc(CNC(=O)C2c3c(ncn3C(C)C)CCN2S(C)(=O)=O)o1` (stereo not drawn), the “Percent Effect” value is reported as -24.24%.
With `CC(C#N)(NC(=O)Cn1cc(I)cn1)C1CC1` (stereo not drawn) the “Percent Effect” value was 6.618%.
`CNC(=O)c1nc(COc2c(C)occc2=O)no1` was tested, and the “Percent Effect” value was 98.73%.
For `c1ccc(-c2cnc(CNCC3CCCN3c3cccnn3)o2)cc1` (stereo not drawn), the “Percent Effect” value was -6.959%.
For `COc1ccc(F)c(-c2cc(C(=O)NC3CC3)ccn2)c1`, the “Percent Effect” value was -1.956%.
With `Cc1nc(C2CCN(C(=O)c3ccnn3C)CC2)c2sccn12` the “Percent Effect” value was 90.51%.
`COCCN1C[C@H]2CC[C@@H]1CN(Cc1nc3ccccc3n1C)C2` was tested, and the “Percent Effect” value was 17.95%.
`Cn1ccc(C(=O)N2CCC(Cc3cccc4cccnc34)C2)n1` (stereo not drawn) was tested, and the “Percent Effect” value was -6.832%.
`Cc1nc2c(c(NC(C)C)n1)CCN(Cc1cccnc1)CC2.O=C(O)C(F)(F)F.O=C(O)C(F)(F)F` was tested, and the “Percent Effect” value was -13.98%.
In the case of `CCc1ccc(O)c(C(=O)N2CCN(CC(=O)N(C)C)CC2)c1`, the “Percent Effect” value is reported as 4.973%.
In the case of `CN1CCC(c2cnc(NCc3nccn3C)cn2)CC1`, the “Percent Effect” value is reported as 131.5%.
For `CN(Cc1ccccn1)c1nccc(N2CCN[C@H]3CS(=O)(=O)C[C@H]32)n1`, the “Percent Effect” value was -6.376%.
In the case of `CNC(=O)c1ccc(-c2ccccc2)n1C`, the “Percent Effect” value is reported as -8.126%.
`COCCN1CCN(Cc2cccc(OCC(N)=O)c2)CC1C` (stereo not drawn) was tested, and the “Percent Effect” value was -2.971%.
With `CC1(C)OCC2(CO1)CN(S(=O)(=O)c1ccc(Br)s1)C2` the “Percent Effect” value was -6.121%.
For `CC(CC(=O)Nc1ncn(CC(=O)N2CCCCCC2)n1)C1CC1` (stereo not drawn), the “Percent Effect” value was 14.79%.
With `CCC(C)(CC(=O)O)NC(=O)Cc1ccccc1Br` (stereo not drawn) the “Percent Effect” value was 0.3012%.
`CC(NCc1cnc(C2CCC2)s1)c1cccc(-n2cccn2)c1` (stereo not drawn) was tested, and the “Percent Effect” value was -14.57%.
With `Cn1ccnc1C(O)c1ccccc1N1CCN(Cc2cccs2)CC1` (stereo not drawn) the “Percent Effect” value was 123.9%.
With `CCC(=O)N1Cc2nnc(C3CCOCC3)n2C(Cc2c[nH]cn2)C1` (stereo not drawn) the “Percent Effect” value was -1.737%.
With `CC(C)c1nc(C2CCCN(Cc3nnc(C4CC4)o3)C2)no1` (stereo not drawn) the “Percent Effect” value was -2.987%.
`CN(C(=O)C1CC(=O)N(CCc2ccccc2)C1)c1nccs1` (stereo not drawn) was tested, and the “Percent Effect” value was 3.016%.
`COc1ccc(CN2C[C@@H](CN(C)C)[C@@H](CO)C2)cc1CN1CCCC1` was tested, and the “Percent Effect” value was 7.819%.
In the case of `CCS(=O)(=O)CC(=O)NC(C)c1ccc(F)cc1F` (stereo not drawn), the “Percent Effect” value is reported as 5.956%.
For `Cn1ccnc1CN1CCC2(CC1)CN(Cc1ccccc1)C(=O)CO2.O=C(O)C(F)(F)F`, the “Percent Effect” value was -7.87%.
`Cc1csc(CN2C[C@@H]3COC[C@]3(C(=O)NCc3ccco3)C2)n1` was tested, and the “Percent Effect” value was -36.74%.
In the case of `CCc1cc(NCc2ccc(-n3cncn3)c(C)c2)n(C)n1`, the “Percent Effect” value is reported as -10.44%.
`O=C(O)C(F)(F)F.O=C(O)C(F)(F)F.O=C(O)C(F)(F)F.c1cncc(COCc2cncc3c2CCN(Cc2ccoc2)C3)c1` was tested, and the “Percent Effect” value was 108.7%.
In the case of `CCN(Cc1cccc(Cl)c1)Cc1ncc(C(C)(C)C)o1`, the “Percent Effect” value is reported as -36.69%.
`O=C(CN1CSCC1=O)NCC1CCN(c2ccccc2)C1` (stereo not drawn) was tested, and the “Percent Effect” value was -5.821%.
With `CN1CCN(C2CCN(CCOc3ccc(F)cc3)CC2)C1=O` the “Percent Effect” value was -2.232%.
`Cc1ccc(-c2noc(CN3CCOC(Cn4cncn4)C3)n2)cc1` (stereo not drawn) was tested, and the “Percent Effect” value was -2.106%.
With `Cc1ccc(NC(=O)CCC2CC2)cc1N1CCOC1=O` the “Percent Effect” value was -7.551%.
In the case of `COCC(=O)N1CCN(S(=O)(=O)c2cccs2)[C@H]2CS(=O)(=O)C[C@H]21`, the “Percent Effect” value is reported as 101.1%.
`CCCc1cc(NC2CCN(Cc3ccccn3)CC2)n2nccc2n1` was tested, and the “Percent Effect” value was 4.154%.
For `CC(C)CNC(=O)CN(CC(=O)NCC(C)C)S(C)(=O)=O`, the “Percent Effect” value was 89.59%.
For `O=C(c1cc(-n2cccn2)ccn1)N1CCOc2ccncc21`, the “Percent Effect” value was -0.9385%.
`CCOc1cc(/C=C/c2ncc(C(=O)O)s2)ccc1O` was tested, and the “Percent Effect” value was 7.127%.
`CS(=O)(=O)N1CC2(CCN(C3COC3)C2)Cc2ccccc21` (stereo not drawn) was tested, and the “Percent Effect” value was 109.7%.
In the case of `COCC(NC(=O)c1ccoc1)c1ccc(C)o1` (stereo not drawn), the “Percent Effect” value is reported as -2.661%.
In the case of `N[C@H]1CC[C@@H](NC(=O)c2ccc3nc(-c4ccc(F)cc4)cn3c2)CC1`, the “Percent Effect” value is reported as -22.5%.
For `CC(C)c1nccn1CCn1cnc2ccsc2c1=O`, the “Percent Effect” value was 2.985%.
For `O=C(COc1cccnc1)N1CCOC(C(F)(F)F)C1` (stereo not drawn), the “Percent Effect” value was -4.014%.
For `Cc1cc(NC(C)C(=O)NCc2ccccc2)nc(-c2ccncc2)n1` (stereo not drawn), the “Percent Effect” value was 6.15%.
`COc1cccc(-n2cc(CN(C)C(=O)c3cc[nH]n3)cn2)c1` was tested, and the “Percent Effect” value was -0.6043%.
`CCNC(=O)N(C)C(c1cccnc1)C(C)C` (stereo not drawn) was tested, and the “Percent Effect” value was -2.757%.
With `CCc1nnc(S(=O)(=O)Cc2cc(Cl)c3c(c2)OCO3)n1C` the “Percent Effect” value was -5.495%.
For `Cn1ccc(CN2CCC(Oc3ccccc3)CC2)cc1=O`, the “Percent Effect” value was 0.4399%.
In the case of `COCCN(C)CC(=O)N1C[C@@H](NC(C)=O)[C@H](c2ccc(OC)cc2)C1`, the “Percent Effect” value is reported as 3.177%.
In the case of `Cc1ccc(CCNC(=O)NCc2cccc(OC(F)F)c2)cn1`, the “Percent Effect” value is reported as -2.718%.
`CNc1nc(N2CCN(Cc3ccsc3)C(CCO)C2)nc2c1CCC2` (stereo not drawn) was tested, and the “Percent Effect” value was -11.96%.
With `CNC(=O)CN1CCOCC2(CCCN(Cc3ccc(F)cc3)C2)C1.O=C(O)C(F)(F)F.O=C(O)C(F)(F)F` (stereo not drawn) the “Percent Effect” value was 113%.
With `COC(=O)N1CC(C)=C(C)CN1C(=O)Nc1ccc(Cl)c(Cl)c1` the “Percent Effect” value was 93.89%.
`Cc1ccc(NC2CCN(C(=O)CCCc3cccs3)CC2)nn1` was tested, and the “Percent Effect” value was 117.7%.
`O=C(NCC1CC1)C1CN(C(=O)c2ccncc2)CC12CCOCC2` (stereo not drawn) was tested, and the “Percent Effect” value was -0.9426%.
In the case of `CC(C)C1CN(C(=O)c2ccc3nccnc3c2)CCS1` (stereo not drawn), the “Percent Effect” value is reported as -6.684%.
`COCc1noc(CNc2nc(C3CCCC3)nc3c2CCNCC3)n1` was tested, and the “Percent Effect” value was -2.329%.
In the case of `CCN(CC)S(=O)(=O)N(C)Cc1ccncc1`, the “Percent Effect” value is reported as -6.423%.
In the case of `CCCn1cnnc1CNC(=O)C1COc2cc(OC)ccc2C1` (stereo not drawn), the “Percent Effect” value is reported as -15.52%.
With `O=C(CC1CC1)N1Cc2nccn2CC(Cn2ncccc2=O)C1` (stereo not drawn) the “Percent Effect” value was 90.4%.
For `COCC(=O)N(Cc1cccnc1)CC1CCN(C2CCCC2)CC1`, the “Percent Effect” value was -6.321%.
In the case of `CN(C)c1ncccc1CNS(=O)(=O)c1ccc(F)cc1F`, the “Percent Effect” value is reported as 106.1%.
With `Cc1nccc([C@@H]2C[C@@H]3CCN(S(=O)(=O)N(C)C)C[C@H]3O2)n1` the “Percent Effect” value was 88.34%.
